Source: PubChem BioAssay (EPA / NIEHS)
Inconclusive results are not listed. Calls of active or inactive are those of the source. Rule for the calls, unless noted: active = hit-call score of the fitted dose curve at least 0.9, where 1 is the maximum; inactive = score below 0.9.

Experiments:
[1] = target: Paired box protein Pax-6 (Homo sapiens) (UniProt P26367); experiment: ATG_Pax6_CIS: Attagene CIS-FACTORIAL HepG2 Assay for human Paired Box 6 (PAX6) (AID 2282956); details: HepG2 CIS-FACTORIAL PAX6 reporter transcription, RNA readout; actives raise or lower the signal
Paired box protein Pax-6 (Homo sapiens), sequence (P26367 whole entry, looked up): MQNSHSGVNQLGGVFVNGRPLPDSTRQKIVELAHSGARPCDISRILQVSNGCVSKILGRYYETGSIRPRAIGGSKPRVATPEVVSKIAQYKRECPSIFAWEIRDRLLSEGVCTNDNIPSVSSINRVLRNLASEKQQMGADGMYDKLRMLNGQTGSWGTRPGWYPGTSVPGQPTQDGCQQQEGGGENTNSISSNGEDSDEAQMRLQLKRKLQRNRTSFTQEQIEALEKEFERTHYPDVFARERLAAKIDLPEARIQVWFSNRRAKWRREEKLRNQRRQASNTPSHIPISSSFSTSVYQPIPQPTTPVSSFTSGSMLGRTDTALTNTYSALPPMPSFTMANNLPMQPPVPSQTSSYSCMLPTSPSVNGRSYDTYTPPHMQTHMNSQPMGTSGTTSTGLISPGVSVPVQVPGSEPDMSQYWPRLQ
Method in brief: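 Multiplexed cis-reporter HepG2 system; 24 h treatment; reporter mRNA read by RT-PCR/CE fluorescence; bidirectional fit vs DMSO.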

[2] = ATG_PXRE_CIS: Attagene CIS-FACTORIAL HepG2 Assay for human Pregnane X Receptor Element (PXRE) (AID 2282957); details: HepG2 Attagene CIS-FACTORIAL PXRE reporter, mRNA; actives raise or lower the signal
Method in brief: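 HepG2 cells transiently transfected with cis-regulated multiple reporter transcription units; endogenous factor activity measured as reporter mRNA 24 h after dosing. RT-PCR, fluorescent primer extension, HpaI digestion, capillary electrophoresis; bidirectional fit versus DMSO baseline.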

[3] = ATG_PPRE_CIS: Attagene CIS-FACTORIAL HepG2 Assay for human Peroxisome Proliferator-activated Response Element (PPRE) (AID 2282958); details: HepG2 PPRE cis-element reporter, Attagene transcription factor profiling; actives raise or lower the signal
Method in brief: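 Transcript-level reporter induction in transfected HepG2 cells after 24 h chemical exposure, quantified by fluorescence from RT-PCR products separated by capillary electrophoresis.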

[4] = ATG_RORE_CIS: Attagene CIS-FACTORIAL HepG2 Assay for human RAR-related Orphan Receptor Element (RORE) (AID 2282959); details: HepG2 Attagene cis-factorial RORE reporter, mRNA; actives raise or lower the signal
Method in brief: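 Multiplexed reporter assay measuring mRNA induction from a cis promoter element in transiently transfected HepG2 cells after 24 h treatment. Detection via RT-PCR and capillary electrophoresis fluorescence; DMSO serves as baseline.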

[5] = ATG_Sox_CIS: Attagene CIS-FACTORIAL HepG2 Assay for human SRY-box transcription factor (SOX) (AID 2282960); details: HepG2 Attagene cis-factorial SOX reporter, mRNA; actives raise or lower the signal
Method in brief: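 Cells were transfected with reporter constructs under cis-regulatory promoters, then exposed to chemicals for 24 h. Reporter transcripts were quantified by fluorescence after RT-PCR and capillary electrophoresis; activity was fitted in both directions against DMSO.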

[6] = target: Transcription factor Sp1 (Homo sapiens) (UniProt P08047); experiment: ATG_Sp1_CIS: Attagene CIS-FACTORIAL HepG2 Assay for human Specificity Protein 1 (Sp1) (AID 2282961); details: HepG2 Sp1 cis-reporter transcription, actives raise or lower the signal
Transcription factor Sp1 (Homo sapiens), sequence (P08047 whole entry, looked up): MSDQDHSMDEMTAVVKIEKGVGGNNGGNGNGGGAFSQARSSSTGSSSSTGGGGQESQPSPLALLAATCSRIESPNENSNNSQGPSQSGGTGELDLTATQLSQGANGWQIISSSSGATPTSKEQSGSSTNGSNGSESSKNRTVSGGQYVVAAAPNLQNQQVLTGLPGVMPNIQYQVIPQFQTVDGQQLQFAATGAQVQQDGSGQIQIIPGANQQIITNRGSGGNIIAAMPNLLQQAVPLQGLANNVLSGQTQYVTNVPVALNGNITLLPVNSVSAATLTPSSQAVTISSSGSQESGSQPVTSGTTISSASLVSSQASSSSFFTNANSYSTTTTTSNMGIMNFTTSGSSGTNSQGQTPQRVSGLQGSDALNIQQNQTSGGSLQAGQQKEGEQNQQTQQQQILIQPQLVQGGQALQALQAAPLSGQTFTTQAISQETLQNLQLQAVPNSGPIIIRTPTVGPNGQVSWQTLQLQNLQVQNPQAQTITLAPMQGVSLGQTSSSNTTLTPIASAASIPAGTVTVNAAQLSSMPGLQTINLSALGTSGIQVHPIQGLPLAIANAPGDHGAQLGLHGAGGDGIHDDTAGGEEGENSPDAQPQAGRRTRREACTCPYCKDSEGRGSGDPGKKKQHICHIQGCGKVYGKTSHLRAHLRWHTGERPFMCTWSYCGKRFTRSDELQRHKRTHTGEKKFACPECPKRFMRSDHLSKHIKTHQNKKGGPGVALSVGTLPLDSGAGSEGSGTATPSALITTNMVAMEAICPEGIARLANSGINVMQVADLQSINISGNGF
Method in brief: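 Measures mRNA induction of an Sp1-linked reporter in HepG2 cells 24 h post-dosing. Multiplexed reporters read by RT-PCR and capillary electrophoresis; DMSO serves as negative control and baseline.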

[7] = ATG_SREBP_CIS: Attagene CIS-FACTORIAL HepG2 Assay for human Sterol Regulatory Element Binding (SREBP) (AID 2282962); details: HepG2 Attagene cis-factorial SREBP reporter, mRNA; actives raise or lower the signal
Method in brief: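 mRNA induction of transfected cis-promoter reporters in HepG2 cells, 24 h post-dose. Detection: RT-PCR with 6-FAM-labelled products, HpaI digest, capillary electrophoresis. DMSO served as negative control and baseline.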

[8] = target: Signal transducer and activator of transcription 3 (Homo sapiens) (UniProt P40763); experiment: ATG_STAT3_CIS: Attagene CIS-FACTORIAL HepG2 Assay for human Signal Transducer and Activator of Transcription 3 (STAT3) (AID 2282963); details: HepG2, Attagene cis-factorial STAT3 reporter transcription; actives raise or lower the signal
Signal transducer and activator of transcription 3 (Homo sapiens), sequence (P40763 whole entry, looked up): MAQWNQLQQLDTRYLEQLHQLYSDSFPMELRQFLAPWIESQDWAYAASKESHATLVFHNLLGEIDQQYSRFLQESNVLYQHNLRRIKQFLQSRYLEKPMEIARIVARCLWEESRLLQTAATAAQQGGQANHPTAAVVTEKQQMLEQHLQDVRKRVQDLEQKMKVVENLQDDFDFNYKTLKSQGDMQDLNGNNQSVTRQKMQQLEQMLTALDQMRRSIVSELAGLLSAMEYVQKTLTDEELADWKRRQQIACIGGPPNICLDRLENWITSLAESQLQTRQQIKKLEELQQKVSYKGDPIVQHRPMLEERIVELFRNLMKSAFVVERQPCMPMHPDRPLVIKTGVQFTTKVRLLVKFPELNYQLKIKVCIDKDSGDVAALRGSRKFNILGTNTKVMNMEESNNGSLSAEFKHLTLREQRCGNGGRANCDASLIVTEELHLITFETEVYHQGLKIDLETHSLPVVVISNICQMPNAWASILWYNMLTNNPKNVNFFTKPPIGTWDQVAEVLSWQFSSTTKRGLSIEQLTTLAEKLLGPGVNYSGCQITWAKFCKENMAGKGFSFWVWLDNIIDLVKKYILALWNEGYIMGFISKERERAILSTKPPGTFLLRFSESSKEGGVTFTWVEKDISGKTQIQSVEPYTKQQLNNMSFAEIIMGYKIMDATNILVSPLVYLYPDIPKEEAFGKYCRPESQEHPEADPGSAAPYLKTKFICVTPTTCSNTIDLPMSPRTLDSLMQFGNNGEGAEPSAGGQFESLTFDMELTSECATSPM
Method in brief: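 Values derive from bidirectional fits relative to DMSO of reporter mRNA levels, measured by RT-PCR with capillary electrophoresis, in HepG2 cells carrying transiently transfected cis-regulated reporter units and exposed 24 h.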

[9] = ATG_TA_CIS: Attagene CIS-FACTORIAL HepG2 Assay for human TA Basal Promoter (AID 2282964); details: HepG2 Attagene CIS-factorial TA basal promoter reporter; actives raise or lower the signal
Method in brief: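 HepG2 cells transiently transfected with multiplexed cis-promoter reporter units, dosed 24 h. Reporter mRNA measured by RT-PCR, 6-FAM labelling, HpaI digestion and capillary electrophoresis; bidirectional fit versus DMSO baseline, serving as background control.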

[10] = ATG_TCF_b_cat_CIS: Attagene CIS-FACTORIAL HepG2 Assay for human T-Cell-Factor with beta-catenin (TCF/b-cat) (AID 2282965); details: HepG2 TCF/beta-catenin cis-reporter transcription, actives raise or lower the signal
Method in brief: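 HepG2, transient MRTU transfection, cis-element-driven reporters (endogenous TFs). 24 h compound exposure. Readout: reporter mRNA by RT-PCR + 6-FAM primer extension, HpaI digest, capillary electrophoresis. Gain/loss fit vs DMSO baseline.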

[11] = ATG_TAL_CIS: Attagene CIS-FACTORIAL HepG2 Assay for human TAL Basal Promoter (AID 2282966); details: HepG2 Attagene cis-factorial TAL promoter reporter; actives raise or lower the signal;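 note: background control endpoint measuring basal TAL promoter reporter mRNA not a specific factor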
Method in brief: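 HepG2 cells were transiently transfected with promoter-driven multiplexed reporter units and dosed for 24 h. Reporter mRNA was measured by RT-PCR with capillary electrophoresis fluorescence; bidirectional fits used DMSO as baseline, serving as a background control.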

[12] = ATG_TGFb_CIS: Attagene CIS-FACTORIAL HepG2 Assay for human Transforming Growth Factor (TGF) (AID 2282967); details: HepG2 Attagene CIS TGFb reporter, mRNA transcription; actives raise or lower the signal
Method in brief: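 HepG2 cells transiently transfected with cis-promoter-driven multiplexed reporter units; 24 h compound exposure. Reporter mRNA measured by RT-PCR, 6-FAM labeling, HpaI digestion and capillary electrophoresis; bidirectional fit versus DMSO baseline.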

[13] = ATG_VDRE_CIS: Attagene CIS-FACTORIAL HepG2 Assay for human Vitamin D Receptor Element (VDRE) (AID 2282968); details: HepG2 VDRE cis-reporter transcription, actives raise or lower the signal
Method in brief: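 Cell-based multiplexed reporter format in human liver HepG2 cells, 24 h post-dose. Fluorescence from capillary electrophoresis of reporter cDNA gives the signal, with DMSO as negative control and baseline.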

[14] = target: Nuclear receptor subfamily 1 group I member 3 (Homo sapiens) (UniProt Q14994); experiment: ATG_CAR_TRANS: Attagene TRANS-FACTORIAL HepG2 Assay for human Constitutive Androstane Receptor (CAR) (AID 2282969; active = hit-call score of the fitted dose curve at least 0.9, where 1 is the maximum;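 note: activators raise reporter mRNA above DMSO so AC50 marks induction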); details: HepG2 Attagene TRANS-FACTORIAL CAR reporter
Nuclear receptor subfamily 1 group I member 3 (Homo sapiens), sequence (Q14994 whole entry, looked up, the tested form may be a part): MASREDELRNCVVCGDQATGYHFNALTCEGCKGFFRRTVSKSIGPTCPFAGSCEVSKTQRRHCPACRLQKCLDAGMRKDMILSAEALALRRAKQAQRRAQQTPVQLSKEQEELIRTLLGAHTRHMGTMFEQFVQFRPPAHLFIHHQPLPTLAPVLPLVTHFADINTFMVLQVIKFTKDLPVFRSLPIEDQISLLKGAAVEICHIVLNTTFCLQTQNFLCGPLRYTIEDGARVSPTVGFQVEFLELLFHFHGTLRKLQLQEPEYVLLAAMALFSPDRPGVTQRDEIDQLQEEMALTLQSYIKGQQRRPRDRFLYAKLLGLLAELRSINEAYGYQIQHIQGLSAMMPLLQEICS
Method in brief: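 HepG2 cells transiently transfected with GAL4-UAS reporter units; TRANS format reads activity of exogenous chimeric NR-Gal4 protein. After 24 h dosing, reporter mRNA quantified by RT-PCR, 6-FAM labelling and capillary electrophoresis; gain of signal fitted against DMSO.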

[15] = target: X-box-binding protein 1 (Homo sapiens) (UniProt P17861); experiment: ATG_Xbp1_CIS: Attagene CIS-FACTORIAL HepG2 Assay for human X-box Binding Protein 1 (XBP1) (AID 2282972); details: HepG2 XBP1 cis-element reporter, Attagene multiplex; actives raise or lower the signal
X-box-binding protein 1 (Homo sapiens), sequence (P17861 whole entry, looked up, the tested form may be a part): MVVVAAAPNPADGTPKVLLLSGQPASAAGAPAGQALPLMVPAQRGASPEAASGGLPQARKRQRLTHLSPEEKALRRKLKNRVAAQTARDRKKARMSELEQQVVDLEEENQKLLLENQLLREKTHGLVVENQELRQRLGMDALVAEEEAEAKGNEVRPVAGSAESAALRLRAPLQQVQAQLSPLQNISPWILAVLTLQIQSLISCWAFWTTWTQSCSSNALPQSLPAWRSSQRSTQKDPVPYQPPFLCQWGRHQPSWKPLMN
Method in brief: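 Fluorescence-labelled cDNA fragments from reporter transcripts, separated by capillary electrophoresis, give the signal. Source: HepG2 cells transfected with promoter-driven reporter units, harvested 24 h post-dose. DMSO served as reference for bidirectional curve fitting.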

[16] = ATG_M_19_TRANS: Attagene TRANS-FACTORIAL HepG2 Assay for M19 Transcription Factor (Internal Marker) (AID 2282974; active = hit-call score of the fitted dose curve at least 0.9, where 1 is the maximum); details: HepG2 Attagene TRANS-FACTORIAL M19 internal marker reporter
Method in brief: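 After transfection of HepG2 with GAL4-UAS-driven reporter constructs, cells are dosed for 24 h. Total RNA is reverse-transcribed, reporter sequences PCR-amplified and labelled, then HpaI-digested and sized by capillary electrophoresis.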

[17] = ATG_GAL4_TRANS: Attagene TRANS-FACTORIAL HepG2 Assay for GAL4 (Internal Marker) (AID 2282976; active = hit-call score of the fitted dose curve at least 0.9, where 1 is the maximum); details: HepG2 Attagene TRANS GAL4 internal marker reporter
Method in brief: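 HepG2 cells transiently transfected with multiplexed GAL4-UAS reporter constructs were dosed for 24 h. Reporter mRNA was measured by RT-PCR, 6-FAM primer extension, HpaI digestion and capillary electrophoresis, and gain of signal was fitted relative to DMSO.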

[18] = target: Steroid hormone receptor ERR1 (Homo sapiens) (UniProt P11474); experiment: ATG_ERRa_TRANS: Attagene TRANS-FACTORIAL HepG2 Assay for human Estrogen-Related Receptor alpha (ERRa) (AID 2282971; active = hit-call score of the fitted dose curve at least 0.9, where 1 is the maximum); details: HepG2 Attagene TRANS reporter, ERRa transactivation
Steroid hormone receptor ERR1 (Homo sapiens), sequence (P11474 whole entry, looked up, the tested form may be a part): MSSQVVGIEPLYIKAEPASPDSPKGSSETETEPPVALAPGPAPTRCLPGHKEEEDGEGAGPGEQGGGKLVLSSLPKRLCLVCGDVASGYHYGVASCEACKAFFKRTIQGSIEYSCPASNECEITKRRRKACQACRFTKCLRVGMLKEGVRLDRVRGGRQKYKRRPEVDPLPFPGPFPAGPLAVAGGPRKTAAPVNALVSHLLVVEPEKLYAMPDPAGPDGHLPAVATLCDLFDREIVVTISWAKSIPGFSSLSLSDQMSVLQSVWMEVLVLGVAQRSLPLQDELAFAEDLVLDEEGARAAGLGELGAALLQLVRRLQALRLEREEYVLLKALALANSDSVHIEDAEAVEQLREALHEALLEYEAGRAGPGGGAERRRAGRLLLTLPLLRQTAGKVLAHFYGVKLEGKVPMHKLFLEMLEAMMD
Method in brief: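 HepG2 cells transiently transfected with multiplexed GAL4-UAS reporter units reading chimeric ERRa-Gal4 activity; 24 h compound exposure. Reporter mRNA measured by RT-PCR, 6-FAM labelling, HpaI digest and capillary electrophoresis; gain of signal fitted versus DMSO baseline.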

[19] = target: Estrogen-related receptor gamma (Homo sapiens) (UniProt P62508); experiment: ATG_ERRg_TRANS: Attagene TRANS-FACTORIAL HepG2 Assay for human Estrogen-Related Receptor gamma (ERRg) (AID 2282977; active = hit-call score of the fitted dose curve at least 0.9, where 1 is the maximum;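 note: hits increase reporter signal over DMSO so potencies reflect activators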); details: HepG2 Attagene TRANS reporter, ERRg transactivation
Estrogen-related receptor gamma (Homo sapiens), sequence (P62508 whole entry, looked up, the tested form may be a part): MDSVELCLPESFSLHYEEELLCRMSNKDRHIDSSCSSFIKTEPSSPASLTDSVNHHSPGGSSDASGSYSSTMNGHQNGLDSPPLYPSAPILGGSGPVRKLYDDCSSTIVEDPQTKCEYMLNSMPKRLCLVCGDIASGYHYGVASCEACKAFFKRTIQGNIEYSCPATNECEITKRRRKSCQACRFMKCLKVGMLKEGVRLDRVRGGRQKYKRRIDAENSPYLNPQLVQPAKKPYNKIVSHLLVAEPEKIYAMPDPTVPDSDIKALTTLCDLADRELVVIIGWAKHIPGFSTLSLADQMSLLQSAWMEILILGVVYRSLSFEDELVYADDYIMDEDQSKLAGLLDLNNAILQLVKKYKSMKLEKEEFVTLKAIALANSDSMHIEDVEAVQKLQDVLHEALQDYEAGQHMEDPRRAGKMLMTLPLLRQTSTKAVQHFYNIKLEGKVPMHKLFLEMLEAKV
Method in brief: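 Transient HepG2 transfectants, 24 h compound exposure, GAL4-UAS reporter mRNA by RT-PCR/6-FAM labelling/capillary electrophoresis; positive direction vs DMSO.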

Measured: AC50

CC(=O)NCCO
not listed: [18] | [19]
inactive: all other assays above

O=C1CCCC=CCCCCCCCCCC1
active: [2] 9.05 µM | [6] 48.8 µM | [10] 49.3 µM | [13] 18.4 µM | [15] 55.6 µM
not listed: [14] | [16] | [17] | [18] | [19]
inactive: all other assays above

CCOCCOCCOCC
not listed: [18] | [19]
inactive: all other assays above

Nc1ccc(N)c2c1C(=O)c1ccccc1C2=O
active: [3] 4.05 µM | [13] 6.59 µM | [15] 2.57 µM
not listed: [14]
inactive: all other assays above

C=Cc1ccc(C)cc1
active: [2] 36.9 µM
not listed: [14] | [18] | [19]
inactive: all other assays above

CS(=O)(=O)c1ccc(C2=C(c3ccccc3)C(=O)OC2)cc1
active: [2] 20.1 µM
not listed: [13] | [19]
inactive: all other assays above

CCCCC(CC)COC(C)=O (configuration not stated)
not listed: [19]
inactive: all other assays above

COc1ccc(N=Nc2cc(C)c(N=Nc3ccc(S(=O)(=O)O)cc3)cc2OC)cc1
active: [1] 100 µM | [2] 23.1 µM | [4] 8.45 µM | [6] 175 µM | [7] 162 µM | [8] 162 µM | [12] 172 µM
not listed: [14] | [17] | [18] | [19]
inactive: all other assays above
